Experimental findings from PubChem BioAssay AID2796 (The Scripps Research Institute Molecular Screening Center, 2010) are described below.

Hit rate of the full screen: of about 320,000 compounds, about 8,000 (2.5%) were called active. Cut-off read from the data, not from the text of the source: active = activation above about 47%; inactive = the rest. The sample as a whole holds a higher share of actives than the screen did.

The target in this assay is Aryl hydrocarbon receptor (Homo sapiens) (UniProt P35869). Nature of the assay: AHR activators, primary screen, cell-based, luminescence, luciferase reporter, human (AID 2796).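 Note: 0% = vehicle wells and 100% = reference agonist.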 As to conditions: AHR-responsive luciferase reporter cells, at 5 µM, stronger effect = higher value. In general terms: A reporter such as luciferase makes a cellular process visible.
Aryl hydrocarbon receptor (Homo sapiens), sequence (P35869 whole entry, looked up): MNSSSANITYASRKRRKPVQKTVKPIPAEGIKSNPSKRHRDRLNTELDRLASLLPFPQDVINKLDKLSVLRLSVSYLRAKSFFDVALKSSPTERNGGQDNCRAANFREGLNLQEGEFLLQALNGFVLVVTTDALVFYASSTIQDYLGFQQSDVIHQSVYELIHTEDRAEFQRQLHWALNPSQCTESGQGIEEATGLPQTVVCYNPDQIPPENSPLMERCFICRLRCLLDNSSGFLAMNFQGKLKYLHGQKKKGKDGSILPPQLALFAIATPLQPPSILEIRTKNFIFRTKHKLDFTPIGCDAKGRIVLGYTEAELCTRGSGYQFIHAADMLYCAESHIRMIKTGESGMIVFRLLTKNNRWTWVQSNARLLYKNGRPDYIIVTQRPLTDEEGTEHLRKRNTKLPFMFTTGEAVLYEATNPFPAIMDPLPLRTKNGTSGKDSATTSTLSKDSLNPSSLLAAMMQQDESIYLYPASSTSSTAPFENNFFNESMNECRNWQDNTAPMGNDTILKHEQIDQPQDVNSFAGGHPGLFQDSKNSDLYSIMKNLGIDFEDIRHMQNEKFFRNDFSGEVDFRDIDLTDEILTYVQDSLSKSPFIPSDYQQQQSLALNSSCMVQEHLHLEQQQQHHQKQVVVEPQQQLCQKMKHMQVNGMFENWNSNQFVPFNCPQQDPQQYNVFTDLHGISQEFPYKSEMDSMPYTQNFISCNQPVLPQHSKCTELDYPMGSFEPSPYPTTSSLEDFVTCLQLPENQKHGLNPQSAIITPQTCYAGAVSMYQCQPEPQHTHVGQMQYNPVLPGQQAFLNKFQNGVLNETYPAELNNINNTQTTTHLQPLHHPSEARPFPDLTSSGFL
Turning to `COC(=O)[C@]1(C)N[C@H](CN(C)C(=O)c2ccc(C(C)(C)C)cc2)[C@@H]2C(=O)N(C)C(=O)[C@@H]21`, the activation is 0.09% (inactive).
Turning to `O=C(Nc1ccc(NC(=O)c2cccs2)cn1)c1ccco1`, the activation was -2.71% (inactive).
As to `Nc1ncc(CN2CCCC(C(=O)Nc3ccc(-c4ccco4)cc3)C2)cn1` (stereo not given), the activation was 5.9% (inactive).
Consider `Cc1cc(Cl)ccc1OCCCC(=O)Nc1cccc(-n2cnnn2)c1`, for which the activation was 2.58% (inactive).
On to `CCOC(=O)c1cccc(NC(=O)C2CCCN(S(=O)(=O)c3cnc[nH]3)C2)c1` (stereo not given), for which the activation was 0.81% (inactive).
As for `Cn1c(=O)c2c(nc(N3CCOCC3)n2CCNC2=NCCC2)n(C)c1=O`, the activation was -1.68% (inactive).
As to `COC(=O)/C(=C\Nc1ccccc1)NC(=O)c1ccc(Cl)cc1Cl`, the activation is 1.34% (inactive).
In the case of `COc1ccccc1NC(=O)C(C)OC(=O)c1ccc(-n2cnnn2)cc1` (stereo not given), the activation is -0.41% (inactive).
On to `CC(C)(C)OC(=O)CNC(=O)c1[nH]cnc1C(=O)N[C@@H](CCCCN)C(=O)OC(C)(C)C`, for which the activation is 0.13% (inactive).
Regarding `Cn1c(NC(=O)c2ccccc2)nc2ccccc21`, the activation is 76.5% (active).
As for `CCc1cc2c(=O)c(-c3ccon3)c(N)oc2cc1OC`, the activation was 59.6% (active).
Turning to `CC(=O)C1=C(O)C(=O)N(c2ccc(Br)cc2)C1c1ccc([N+](=O)[O-])cc1` (stereo not given), the activation was 62.3% (active).
With `COCCCNc1nc2c(-c3cccc(C)c3)nnn2c2ccc(Cl)cc12`, the activation was 69.9% (active).
With `O=C(Cn1nc(Cc2cccnc2)c2ccccc2c1=O)NCC1COc2ccccc2O1` (stereo not given) the figure was 0.07% (inactive).
`O=S(=O)(Cc1ccccc1)c1nc2ccccc2n1Cc1ccccn1`: the activation is -1.4% (inactive).
The value for `CCCc1cc(=O)oc2c(C)c(OCC(=O)Nc3ccccn3)ccc12` was 2.02% (inactive); that for `c1cnc(N2CCN(c3ccc4ccccc4n3)CC2)nc1` was 120% (active); that for `COC(=O)c1oc2ccc(Br)cc2c1NC(C)=O` was 1.12% (inactive).
On to `c1ccc(-c2cc(-c3ccccc3)[nH]n2)cc1`, for which the activation was 65.1% (active).
The value for `OCCCNc1nccc(-c2cc(Nc3cccc(Cl)c3)ncn2)n1` was -11.1% (inactive); that for `CCc1cc2c(=O)c(-c3ccc(F)cc3)c(C(F)(F)F)oc2cc1OCC(=O)O` was 8.09% (inactive).
As to `NC(=O)Nc1ccccc1C(=O)NCCc1ccccc1`, the activation is 109% (active).
With `CN=c1scc(-c2cc(OC)ccc2OC)n1/N=C/c1c(C)[nH]c2ccccc12` the figure was -2.76% (inactive).
As for `CCn1c(CSc2nncn2-c2ccc(OC)cc2)nc2cc(S(=O)(=O)N(C)C)ccc21`, the activation was -0.25% (inactive).
Consider `C[C@@H](Nc1nc(-c2ccccc2)nc2c1oc1ccccc12)C(=O)O`, for which the activation was 16.4% (inactive).
For `COc1cc(OC)cc(C(=O)NCCCn2ccnc2)c1`, the activation is 32.8% (inactive).
As to `COc1ccc(Cl)cc1NS(=O)(=O)c1cccc(C(=O)NCC2CCCO2)c1` (stereo not given), the activation was -1.04% (inactive).
With `O=C(CCC(=O)NNc1nc2ccccc2c2nc(-c3ccccc3)nn12)NCCCN1CCCC1=O` the figure was 55.5% (active).
For `COC(=O)c1ccc(/C=N/N2C(C)CCCC2C)cc1` (stereo not given), the activation is -0.9% (inactive).
The value for `O=C(Nn1cnc2ccccc2c1=O)c1ccccc1` was 4.61% (inactive); that for `Cc1noc(C)c1NC(=O)Nc1ccc2c(c1)C(=O)N([C@H](C)CO)C[C@H](C)[C@@H](CN(C)S(=O)(=O)c1cn(C)cn1)O2` was 0.71% (inactive); that for `C[C@]12CC[C@H](O)CC1=CCC1C2CC[C@@]2(C)C1CC[C@@H]2NC(=O)CCC(=O)O` (stereo not given in full) was -0.38% (inactive).
With `CCN(CC)CCN(C(=O)c1ccc(N2C(=O)CCC2=O)cc1)c1nc2cc3c(cc2s1)OCO3` the figure was 6.01% (inactive).
For the compound `c1ccc2c(c1)CCc1snnc1-2`, the activation was 2.81% (inactive).
Turning to `CC(C)Cc1nnc(NC(=O)CCC(=O)Nc2ccc3cn[nH]c3c2)s1`, the activation was 24.7% (inactive).
In the case of `O=C(Nc1nc(-c2cccnc2)cs1)c1ccccc1F`, the activation is 11.7% (inactive).
As for `COc1cc(/C=C/C(=O)Nc2ccc(OC)c(S(=O)(=O)N3CCOCC3)c2)ccc1OCC#N`, the activation was -0.9% (inactive).
In the case of `Cc1nnc(NC(=O)/C=C/c2ccco2)s1`, the activation is 120% (active).
With `Cc1cc(NC(=O)COC(=O)COc2ccc(Cl)cc2C)c([N+](=O)[O-])cc1C` the figure was 4.86% (inactive); with `O=C(Nc1nc2ccccc2s1)c1ccc2c(c1)OCO2`, 6.38% (inactive); with `CC(C)CC1NC(=O)c2cc(Cl)ccc2-n2c1nc1ccccc1c2=O` (stereo not given), 20.2% (inactive).
The value for `O=C(NCc1cccnc1)C(=O)Nc1nc(-c2ccccc2)cs1` was 8.85% (inactive).
On to `Cn1nc(-c2ccccc2)c2cc([N+](=O)[O-])ccc21`, for which the activation is 67.7% (active).
Consider `Cc1ccc(CNCc2ccc3c(c2)OCO3)c(C)c1`, for which the activation is 2.41% (inactive).
For `Cc1ccc(-n2nc(C)c(/C=N/NC(=O)c3cccs3)c2Cl)cc1`, the activation is 11.5% (inactive).
For the compound `CCOC(=O)N1CCN(Cc2nc3ccc([N+](=O)[O-])cc3c(=O)n2-c2cccc(OC)c2)CC1`, the activation is 32.6% (inactive).
Take `Cc1ccc(C(=O)NNc2ncnc3ccccc23)cc1`: the activation was 19.4% (inactive).
As for `CN(CC(=O)Nc1ccc(Cl)cc1)CC(=O)Nc1cccc2ccccc12`, the activation is 5.21% (inactive).
With `CN(C)C(=O)c1ccc(NC(=O)COC(=O)c2cc3c(s2)CCCCC3)cc1` the figure was -0.09% (inactive); with `O=C(CCNS(=O)(=O)c1ccc(Br)cc1)NCC1CCCO1` (stereo not given), 0.8% (inactive); with `Cc1nnc2n1N=C(c1ccccc1)CS2`, 1.52% (inactive).
For `COc1nc(NCc2ccc(Cl)cc2)nc(OC)n1`, the activation was -1.92% (inactive).
As to `CC1CCCCN1C(=O)CCS(=O)(=O)Cc1ccccc1` (stereo not given), the activation was -0.28% (inactive).
With `Cc1cs/c(=N\N=C\c2ccc(O)cc2)n1Cc1ccco1` the figure was 59.4% (active); with `Cc1ccc(Nc2nc(-c3ccc(O)cc3O)cs2)nc1`, 16.5% (inactive).
As for `CCCCCCC(=O)Nc1nc(C)c(-c2csc(Nc3cccc(OC)c3)n2)s1`, the activation was 34.4% (inactive).
On to `Cc1cc2c(=O)n(C)c(SCC(=O)c3cc4ccccc4o3)nc2s1`, for which the activation was 15.9% (inactive).
In the case of `COc1ccc2c(c1)CCC/C2=N\OC(=O)c1ccccc1F`, the activation was 2.52% (inactive).
With `COc1ccc2ccn(C)c2c1` the figure was 5.22% (inactive).
As for `CC(=O)Nc1ccc(S(=O)(=O)NC(C)C(=O)OCCOc2ccc(F)cc2)cc1` (stereo not given), the activation was -0.37% (inactive).
